# KCNH2 WT inh: qHTS for Inhibitors of KCHN2 3.1: Wildtype qHTS. 0.37% of 340,000 active. Voltage-gated inwardly rectifying potassium channel KCNH2 (Homo sapiens), Q12809. activity change, % at 1.84 µM. U2OS, BacMam KCNH2, thallium flux FluxOr; active compounds read low;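 active = maximum activity change below -70%; inconclusive = maximum activity change between -70% and -50%; inactive = maximum activity change above -50%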
#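 U2OS cells were transduced with wild-type KCNH2 virus (2.03 x 10^8 / mL) for 4 h at room temperature, then cultured overnight at 37 C. Thallium flux was read with FluxOr dye. Rate constants were normalized to DMSO controls.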
# Akt phos inh: HTS Assay for Inhibitors of Akt Phophorylation: Primary Screen. Neuro2A IGF-stimulated pAkt S473 HTRF, 20 min; active compounds read low. activity change, % for hits at 50 µM. 0.32% of 360,000 active. AID 651550, 2012; in the data active = activity change below about -80%; inconclusive = mostly about -51% to -80%
#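 Neuro2A cells (4,500/well, DMEM with 0.5% FBS) were treated with compound at a single 50 µM final concentration, stimulated with 6 nM IGF for 20 min at 37 °C, and lysed. Phospho-Akt Ser473 was read by HTRF as 665/615 ratio ×10^4.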
# gsp antagonist: qHTS for Antagonists of gsp, the Etiologic Mutation Responsible for Fibrous Dysplasia/McCune-Albright Syndrome: qHTS; 0.4% of 340,000 active; gsp-mutant cells, cAMP HTRF, 30 min; Potency, µM (titrated, usually from 76.9 µM), hits mostly inhibitors; calls by dose curve; cell line not stated here;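 note: intracellular cAMP measured with PDE inhibitor Ro 20-1724 present during compound exposure; nearly all actives have a fitted effect of over 65% in size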
#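 HTRF cAMP read-out (cAMP-d2 plus anti-cAMP antibody-K in lysis buffer, 30 min RT). Before lysis, cells are exposed to compounds with […] for 30 min at 37C in DPBS containing Ca/Mg, BSA and Tween 20.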
# gsp agonist: qHTS for Agonist of gsp, the Etiologic Mutation Responsible for Fibrous Dysplasia/McCune-Albright Syndrome: qHTS | gsp mutant cells, cAMP HTRF, 30 min | Potency, µM (titrated, usually from 76.9 µM), usual class: activators | 0.13% of 340,000 active | AID 624287, 2012; active = well fitted activation curve with a large enough effect; inconclusive = small, poorly fitted or top-dose-only effect, or another doubt; inactive = no such curve, though single readings can be large or run the other way; cell line not stated here;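 note: phosphodiesterase inhibitor Ro 20-1724 added with compounds to block cAMP breakdown; nearly all actives have a fitted effect of over 60% in size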
#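 Cells stably selected in G418 were plated at 2000/well, grown 16-24 hr, then given compounds in DMSO with the PDE inhibitor […] (300 uM solution added) for 30 min at 37C; cAMP was read by HTRF.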
# KCNH2 3.1 block: qHTS for Inhibitors of KCHN2 3.1: Mutant qHTS; Potassium voltage-gated channel subfamily H member 2, brain isoform KCNH2 3.1 (human); U2OS KCNH2 3.1, thallium flux FluxOr; active compounds read low; activity change, % (tested at about 1.8 µM); 0.95% of 340,000 active; AID 720553, 2013;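 active = maximum activity change below -70%; inconclusive = maximum activity change from -70% to -50%; inactive = maximum activity change above -50%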;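 note: thallium influx rate constant from kinetic fluorescence after stimulation buffer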
#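 Channel expression came from 3.1 mutant virus (1.77 x 10^8 /mL) applied to suspended U2OS cells for 4 h. Flux was tracked with FluxOr dye plus Red40 quencher, and kinetic rate constants normalized to controls.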
# Glioma ERSR ind: qHTS for Inducers of the Endoplasmic Reticulum Stress Response (ERSR) in Human Glioma: qHTS; Potency, µM, hits mostly activators; U87-MG GRP78 promoter luciferase reporter, 16 h; 0.02% of 420,000 active; active = well fitted activation curve with a large enough effect; inconclusive = small, poorly fitted or top-dose-only effect; inactive = no such curve, though single readings can be large or run the other way; note: series mostly up to about 76 µM; nearly all actives have a fitted effect of over 35% in size
#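 Stably transfected U87-MG glioma cells carrying a GRP78-based luciferase sensor; 16 h compound incubation. Luminescence end-point read 10 min after Bright-Glo addition at room temperature.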
# A number is an active result; - = inactive; ? = inconclusive; . = not tested or not shown; [ ] = another dose, or the depositor's remark. An excerpt weighted towards active compounds, which were near 1.6% of everything screened.
SMILES,KCNH2 WT inh,Akt phos inh,gsp antagonist,gsp agonist,KCNH2 3.1 block,Glioma ERSR ind
O=C1CC(=C(c2ccccc2)c2ccccc2)C(=O)N1CCCCN1CCN(c2cccc(Cl)c2)CC1,-75.4,-,-,-,-74.1,-
Cc1ccc2c(CC(=O)N3CCOc4ccc(CN5C[C@@H](C)O[C@@H](C)C5)cc4C3)cc(=O)oc2c1,.,.,.,.,.,-
Cc1cccc(-n2c(=O)c3c(n4cnnc24)-c2ccccc2CC32CCCCC2)c1,-,-,-[15.4 µM],-,-,-
COc1ccccc1CN1CCC2(CCC(CNC(=O)c3ccccc3N(C)C)O2)CC1 (stereo not given),.,.,.,.,.,-
CCN1C(=O)CC(N2CCC(Nc3ccc(OC)cc3)CC2)C1=O (stereo not given),-,-106.0%,-[15.4 µM],-,-,-
C(=N\Nc1nc(N2CCOCC2)nc(N2CCOCC2)n1)/c1cccnc1,-,-82%,-,-,-,-
CCN(CC)S(=O)(=O)c1ccc2c(c1)nc(SCn1nnc3ccccc3c1=O)n2CC,-,-,-,35µM,-,-
Cc1cccc2cc(CNCCCN3CCCC3=O)c(N3CCN4CCCC4C3)nc12 (stereo not given),.,.,.,.,.,-
CCOC(=O)C1(CCOc2ccccc2)CCN(Cc2ccc(O)c(OC)c2)CC1,?,-,-,-,-75,-
O=C(CN1CCN(Cc2ccccc2)CC1)N1CCCCCC1,-,-,-,-[15.4 µM],-83.2,-
Cc1c(CC(=O)O)c(=O)oc2cc(OCc3nn[nH]n3)ccc12,-,-98%,-,-,-,-
O=C(OCC1OC(OC(=O)c2cc(O)c(O)c(OC(=O)c3cc(O)c(O)c(O)c3)c2)[C@@H](OC(=O)c2cc(O)c(O)c(OC(=O)c3cc(O)c(O)c(O)c3)c2)C(OC(=O)c2cc(O)c(O)c(OC(=O)c3cc(O)c(O)c(O)c3)c2)C1OC(=O)c1cc(O)c(O)c(OC(=O)c2cc(O)c(O)c(O)c2)c1)c1cc(O)c(O)c(OC(=O)c2cc(O)c(O)c(O)c2)c1 (stereo not given in full),.,.,.,.,.,-
CCO[C@@H]1OC(C(=O)NCc2ccccc2)=C[C@H](C2CC2)[C@H]1CCCO,.,-,-,?,-,-
CCOc1ccccc1C(=O)Nc1ccc(NC(=O)c2ccccc2)cc1,-,-,-,-,-,-
CC(C)(C)N1C(=O)[C@H]2[C@H]3[C@H](O)[C@H](O)C/C(=N/OCc4ccccc4)[C@@H]3CC[C@@H]2C1=O,.,.,.,.,.,-
Cc1cc(C(=O)Nc2ccccc2-c2nc(CNC(=O)c3cscn3)c(C)o2)c(C)o1,.,.,.,.,.,-
Cc1ccc(CN2CCN(Cc3cccc(-n4cccn4)c3)CC2CCO)cc1 (stereo not given),-,-,-,-[15.4 µM],-86.6,-
COc1ccccc1-c1ccnc(-n2ncc(C(=O)N3CCN(C(C)C)CC3)c2-c2ccco2)n1,.,.,.,.,.,-
CCOc1ccccc1NC(=O)C1CCCC1,-84,-,-,-,-,-
Cc1cc(/C=C2\NC(=S)N(C)C2=O)ccc1N1CCCC1,-80,-,-,-,.,-
COc1ccccc1CNCC(=O)NCc1ccc(C)cc1,-,-,-,-,-71,-
CC(=O)c1ccc(N2CCN(c3ccnc4cc(Cl)ccc34)CC2)cc1,-,-,?,-[15.4 µM],-91,-
COc1ccc(CN(C)CC(=O)Nc2cc(OC)c([N+](=O)[O-])cc2C)c(OC)c1,-,-,?,-,-71,-
COc1cc(NC(=O)CN(C)Cc2ccc(OC(F)F)cc2)c(C)cc1[N+](=O)[O-],-,-,?,-,-,-
O=C(NCCc1nnc2n1CCN(Cc1ccc(F)cc1)CC2)c1ccco1,.,.,.,.,.,-
SMILES,KCNH2 WT inh,Akt phos inh,gsp antagonist,gsp agonist,KCNH2 3.1 block,Glioma ERSR ind
O=C(CNC(=S)N(CCCN1CCOCC1)Cc1cccs1)N1CCCCCC1,-148,-,-,-[15.4 µM],-181,-
Cc1cc(NC(=O)CCN2CCN(C/C=C/c3ccccc3)CC2)ccc1Br,-,-,-,-[15.4 µM],-108,-
COc1ccccc1CNC(=O)Cc1ccc(C)cc1,.,-,-,-,-,-
CC1(C)Cc2c(sc(NC(=O)C(=O)N3CCCC3)c2C(N)=O)CO1,-,-,-,-,-,-
COc1ccc(C)c(-n2c(N)cc(=O)n(Cc3ccccc3)c2=O)c1,-,-,-,-,-82,-
CCCCN1CC[C@H]2C=CC[C@@H](C(=O)NCc3cccnc3)[C@H]2C1=O,.,.,.,.,.,-

# Screening results as filed in PubChem BioAssay.
